An excerpt weighted towards active compounds, which were near 2.7% of everything screened.
TMEM16A inh: inhibitors of mouse TMEM16A calcium-activated chloride channel; normalized B-score (activity score, 25-100; higher = stronger inhibition) at 10 µM; HEK293 TMEM16A/YFP iodide influx fluorescence, ionomycin; 1.2% of 310,000 active; Q8BHY3; AID 588511;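 active means ratio plate-corrected score three or more library SD toward inhibition, starting fluorescence score within five deviations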;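 further: score derived from kinetic fluorescence span divided by baseline fluorescence per well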
PP5 inh: PP5 (human) phosphatase inhibition | AID 1987 | 0.18% of 320,000 active | inhibition, % at 6.7 µM | purified PP5c, OMFP substrate fluorescence;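 active means inhibition above the campaign's mean inhibition across all tested compounds plus 3 SD, cut at about 9.5% in these data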
FID counter: fluorescent intercalator displacement, NS3 helicase counter-screen | DNA fluorescent intercalator displacement, fluorescence | inhibition, % at 7.9 µM | 0.17% of 290,000 active; in the data active means inhibition above about 37%;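 further: higher means more ethidium bromide displaced from hairpin DNA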
TMEM16A act: activates or potentiates the mouse TMEM16A chloride channel. Q8BHY3. HEK293 TMEM16A/YFP-H148Q/I152L, iodide quench fluorescence; active compounds read low. B-score at 10 µM. 0.3% of 340,000 active;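 active means fluorescence-ratio B-score plate-corrected deviation score at least 3 library SD below zero, with starting fluorescence score within 5 deviations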;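 further: channel opened by trigger with iodide after compound preincubation; score built on the fluorescence ratio of max minus min over baseline; more negative score means more quench and so TMEM16A activation or potentiation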
PREPL inhibitor: human PREPL enzyme inhibition | Q4J6C6 | recombinant PREPL, fluorescence polarization activity-based probe | inhibition, % at 5.96 µM | 0.68% of 320,000 active | AID 2751; in the data active means inhibition above about 43%
PP1 inh: blocks human PP1-alpha phosphatase, a PP5 counter-screen | P62136 | purified PP1alpha, OMFP fluorescence | inhibition, % at 6.7 µM | 0.9% of 320,000 active | AID 2235;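 active means inhibition above the mean inhibition of all tested compounds plus 3 SD, computed separately for each screening campaign, cut at about 15% in these data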
Target sequence (P62136 whole entry, looked up): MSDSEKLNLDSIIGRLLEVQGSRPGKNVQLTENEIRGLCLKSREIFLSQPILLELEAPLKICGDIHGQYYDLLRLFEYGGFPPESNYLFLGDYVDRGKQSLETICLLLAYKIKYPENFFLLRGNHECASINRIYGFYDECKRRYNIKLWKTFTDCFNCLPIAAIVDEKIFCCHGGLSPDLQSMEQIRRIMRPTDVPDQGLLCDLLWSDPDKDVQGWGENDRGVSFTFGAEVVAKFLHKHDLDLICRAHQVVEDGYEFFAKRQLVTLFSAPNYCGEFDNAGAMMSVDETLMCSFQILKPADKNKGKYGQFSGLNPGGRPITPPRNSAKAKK
TMEM16A reconf: reconfirmed blocker of mouse TMEM16A calcium-activated chloride channel; shares compounds with TMEM16A inh; inhibition, % at 10 µM; HEK293 TMEM16A/YFP-H148Q, iodide quench fluorescence; ionomycin added to raise cell calcium; 39% of 2,300 active;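 active means mean duplicate percent inhibition, scaled so buffer wells are 0 and the reference blocker 100, over three buffer SD above buffer mean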
HEK293 Ca mobil: alters calcium mobilization in TMEM16A HEK293 cells, counter-screen. TMEM16A/YFP HEK293, Fluo4 calcium mobilization. calcium response (% of ionomycin), % at 10 µM. shares compounds with TMEM16A inh. 2% of 2,300 active;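 active means duplicate-averaged calcium signal over 20% of the ionomycin maximum, relative to buffer baseline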;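 further: each well's signal is peak minus trough fluorescence divided by its pre-addition baseline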
YFP-HEK293 quench: acts in parental YFP-HEK293 cells lacking TMEM16A, counter-screen; iodide YFP quench, ionomycin; shares compounds with TMEM16A inh; 2,300 tested, under 10 active; AID 652233; YFP ratio F(max-min)/F0 at 10 µM;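 active means yellow fluorescent protein signal ratio exceeding the buffer control mean by over 5 SD of those controls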;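 further: ratio is mean of duplicate wells from kinetic YFP trace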
ClC-1 rat inh: selectivity of TMEM16A inhibitors: inhibition of rat ClC-1 chloride channel; 2,300 tested, under 10 active; shares compounds with TMEM16A inh; AID 652236; ratio percent, % at 10 µM; CHO ClC-1-YFP, iodide influx fluorescence quench; iodide control reads 0, buffer control 100;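 active means duplicate-mean ratio percent above the mean of iodide-only control wells, which defines zero, plus 5 of their SD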;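 further: higher percent means stronger block of ClC-1 iodide influx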
Of the large screens only hits and unclear results are named; the others gave an inactive call (follow-up assays come after a bar, where shown).

O=C(CC(=O)c1ccccc1)CS(=O)(=O)c1ccccc1	none (no result: TMEM16A inh, PP5 inh, FID counter, PREPL inhibitor, PP1 inh)
COc1ccccc1N1CCN(C(=O)COc2ccc(C)cc2Br)CC1	TMEM16A inh 100 | TMEM16A reconf inactive | HEK293 Ca mobil 22% | YFP-HEK293 quench inactive | ClC-1 rat inh inactive
Cc1ccc(S(=O)(=O)N(C)CC(=O)NCCCn2ccnc2)cc1	none
Cc1nc(C)c(-c2csc(Nc3cccc(O)c3)n2)s1	TMEM16A inh 100 | TMEM16A reconf 38.0% | HEK293 Ca mobil inactive | YFP-HEK293 quench inactive | ClC-1 rat inh inactive
CCn1c(=O)n(CC)c2cc(S(=O)(=O)N3CCC(c4ccccc4)CC3)ccc21	TMEM16A inh 100 | TMEM16A reconf inactive | HEK293 Ca mobil inactive | YFP-HEK293 quench inactive | ClC-1 rat inh inactive
COc1ccccc1CN(C)C(=O)c1ccc(COc2ccccc2)cc1	TMEM16A inh 100 | TMEM16A reconf inactive | HEK293 Ca mobil inactive | YFP-HEK293 quench inactive | ClC-1 rat inh inactive
Cc1ccccc1N(C)S(=O)(=O)c1nnc(NC(=O)c2ccco2)s1	none
CCN(CCCNC(=O)c1c(C)cc(=O)oc1C)c1ccccc1	TMEM16A inh 25 | TMEM16A reconf inactive | HEK293 Ca mobil inactive | YFP-HEK293 quench inactive | ClC-1 rat inh inactive
CC(=O)C1=C(O)C(=O)N(c2cc(C(C)(C)C)on2)C1c1ccc(C(C)C)cc1 (stereo not drawn)	none
CC(=O)c1ccc(NC(=O)N2CCN(c3ccc(C)cc3)C(C)C2)cc1 (stereo not drawn)	TMEM16A inh 25 | TMEM16A reconf inactive | HEK293 Ca mobil inactive | YFP-HEK293 quench inactive | ClC-1 rat inh inactive
O=C(COC(=O)CCC(=O)c1ccc(Cl)cc1)NC1CC1	none
CCOC(=O)CCCn1ccc2cc(S(=O)(=O)N3CCCC3)ccc21	none
COc1ccc(NS(=O)(=O)c2ccc3oc(SC(C)C(N)=O)nc3c2)cc1 (stereo not drawn)	TMEM16A inh 25 | TMEM16A reconf inactive | HEK293 Ca mobil inactive | YFP-HEK293 quench inactive | ClC-1 rat inh inactive
CN1Cc2c(N3CCOCC3)nc3sc(C#N)c(N)c3c2CC1(C)C	none
Cc1ccc(S(=O)(=O)CC2CSc3nc4ccccc4n32)cc1 (stereo not drawn)	TMEM16A inh 25 | TMEM16A reconf 36% | HEK293 Ca mobil inactive | YFP-HEK293 quench inactive | ClC-1 rat inh inactive
O=C(CCn1cnnn1)Nc1ccc(F)cc1	none
CN(c1ccccc1)S(=O)(=O)c1cccc(NC(=O)CSc2nnc(N)s2)c1	TMEM16A inh 100 | TMEM16A reconf 35% | HEK293 Ca mobil inactive | YFP-HEK293 quench inactive | ClC-1 rat inh inactive
CC1(C)CC(=O)C(CC(=O)NC(=O)NCc2ccccc2)=C(O)C1	TMEM16A inh 100 | TMEM16A reconf inactive | HEK293 Ca mobil inactive | YFP-HEK293 quench inactive | ClC-1 rat inh inactive
CCOC(=O)c1c(C)[nH]c(C(=O)NCCc2ccc(OC)c(OC)c2)c1C	none
C[C@H](CO)N1C[C@H](C)[C@@H](CN(C)S(C)(=O)=O)Oc2c(NC(=O)Cc3ccccc3)cccc2C1=O	none (no result: TMEM16A inh, PP5 inh, FID counter, PP1 inh)
CC(=O)Oc1ccc(-c2cccc(C(=O)NCC(=O)O)c2)cc1	TMEM16A inh 25 | TMEM16A reconf inactive | HEK293 Ca mobil inactive | YFP-HEK293 quench inactive | ClC-1 rat inh inactive
COc1ccc2[nH]cc(/C=N/NS(=O)(=O)c3ccc(C)cc3)c2c1	TMEM16A inh 25 | TMEM16A reconf 28.5% | HEK293 Ca mobil inactive | YFP-HEK293 quench inactive | ClC-1 rat inh inactive
O=C(CN1C(=O)S/C(=C\c2ccccc2)C1=O)Nc1cc([N+](=O)[O-])ccc1O	TMEM16A inh 100, FID counter 43 | TMEM16A reconf 22% | HEK293 Ca mobil inactive | YFP-HEK293 quench inactive | ClC-1 rat inh inactive
Cc1nc(N)sc1-c1csc(Nc2ccc(Cl)cn2)n1	TMEM16A inh 25 | TMEM16A reconf 26.5% | HEK293 Ca mobil inactive | YFP-HEK293 quench inactive | ClC-1 rat inh inactive
O=C(Nc1ccc(Cc2ccncc2)cc1)c1ccc(S(=O)(=O)N2CCCC2)cc1	none (no result: TMEM16A inh, PP5 inh, PREPL inhibitor, PP1 inh)
Cc1sc2ncnc(SCc3ccc(C(=O)O)cc3)c2c1C	none
COc1ccc(NC(=O)COc2cc(C)cc(C)c2)cc1S(=O)(=O)N1CCCCC1	TMEM16A inh 25 (no result: FID counter) | TMEM16A reconf inactive | HEK293 Ca mobil inactive | YFP-HEK293 quench inactive | ClC-1 rat inh inactive
CN=C1S/C(=C\c2ccc(O)c(Br)c2)C(=O)N1C	TMEM16A inh 25 | TMEM16A reconf inactive | HEK293 Ca mobil inactive | YFP-HEK293 quench inactive | ClC-1 rat inh inactive
O=C(NCc1ccncc1)c1nc(-c2ccc(C(F)(F)F)cc2)no1	TMEM16A inh 25 | TMEM16A reconf 18% | HEK293 Ca mobil inactive | YFP-HEK293 quench inactive | ClC-1 rat inh inactive
Cc1ccc(C(=O)C2=C(O)C(=O)N(CC3CCCO3)C2c2ccccc2F)o1 (stereo not drawn)	none
CCC(=O)C1CCCN(C(=O)CCc2nnc(C3(c4ccc(Cl)cc4)CCC3)o2)C1 (stereo not drawn)	none
CN(c1ccccc1)S(=O)(=O)c1ccc(NC(=O)c2nc(S(C)(=O)=O)ncc2Cl)cc1	TMEM16A inh 25, TMEM16A act -5.5 | TMEM16A reconf 18% | HEK293 Ca mobil inactive | YFP-HEK293 quench inactive | ClC-1 rat inh inactive
COc1ccc(NC2SC(=O)N(C)C2=O)cc1 (stereo not drawn)	none
COC(=O)c1ccc2c(c1)NC(=O)C(N1CCOCC1)S2 (stereo not drawn)	none
COC(=O)c1c(-c2ccccc2)csc1N	none
CCc1ccccc1N(CC)C(=O)CCc1nc(-c2ccc(C)cc2)no1	TMEM16A inh 100 | TMEM16A reconf 30.5% | HEK293 Ca mobil inactive | YFP-HEK293 quench inactive | ClC-1 rat inh inactive
COc1cc(CN2CCCC(CO)(Cc3cccc(Cl)c3)C2)cc2c1OCO2 (stereo not drawn)	none
CC(C)(C)C(=O)NC(NC(=S)Nc1sc2c(c1C#N)CCCC2)C(Cl)(Cl)Cl (stereo not drawn)	TMEM16A inh 100 | TMEM16A reconf 34% | HEK293 Ca mobil inactive | YFP-HEK293 quench inactive | ClC-1 rat inh inactive
CC(C)(C)N(Cc1ccccc1)C(=O)COC(=O)c1ccccc1SCC(=O)N1CCCC1	none (no result: FID counter)
CCCCOCCCNc1ncnc2c1[nH]c1ccccc12	TMEM16A inh 100 | TMEM16A reconf 56% | HEK293 Ca mobil inactive | YFP-HEK293 quench inactive | ClC-1 rat inh inactive
